Source: ChEMBL document CHEMBL4513216, “Probing the Open Global Health Chemical Diversity Library for Multistage-Active Starting Points for Next-Generation Antimalarials” (ACS Infect Dis, 2020)
About 8,600 (12%) of roughly 69,000 compounds showed an effect of 50% or more. The entries come from a sample that favours strong results as a whole.

system: Plasmodium berghei; assay: Screen against P. berghei liver stage (PbLuc), transformed with Luciferase, at 10uM; format: functional, HepG2; conditions: tested at 10 uM

SMILES | INHIBITION [%]
Cc1cc(C(N)=O)ccc1NC(=O)N1CCN(c2cccs2)CC1 | 65.6
Cc1cc(CN2CC[C@H]3OCC[C@@]3(C(=O)NC(C)C)C2)no1 | 6.32
Cc1cc2c(=O)n(CC(=O)N3CCn4cccc4C3C(C)C)cnc2s1 (centres undefined) | 3.4
Cc1cc(C(=O)N(C)C)nc(C2(C)CCCN2c2ccccc2)n1 (centres undefined) | 23.9035
CCc1nc(CN2CCCN(c3ncnc4ccccc34)CC2)no1 | 86.8
O=C(NCc1ccco1)[C@H]1COC[C@H]2CN(Cc3ccoc3)C[C@H]21 | 25.2
CCc1nc(CN2CCCN(C(=O)C(CC)OC)CC2)cs1 (centres undefined) | -4.94
Cc1nc(C)c(C(=O)NCCNc2ncccc2C(F)(F)F)s1 | -36.3
COc1c(CNC2CCc3c(Cl)cccc32)c(C)nn1C (centres undefined) | 36.3
COCCN(Cc1ccc(F)cc1Cl)C(=O)c1cc(C)n[nH]1 | 32.5
CC(=O)N[C@@H]1CN(c2nc(C(N)=O)cs2)C[C@H]1c1ccc(C)o1 | 35
c1cncc(CN2Cc3nccn3CC(Cn3cccn3)C2)c1 (centres undefined) | 30.3
CN1CCC(c2cccc(Cc3ccccc3)n2)CC1 | 82.7
CN1CC(=O)N(c2ccsc2)CC12CCN(C(=O)c1ccc[nH]1)C2 (centres undefined) | 15.9
COC(=O)c1sc(NCc2ccc(N3CCC(O)CC3)c(F)c2)nc1Cl | 91.2
Cc1nc(CO[C@H]2CN(C(=O)c3cccnc3)[C@@H]3COC[C@H]23)cs1 | 51.2
CN(C)CCOCc1cncc2c1CCN(C1CCOC1)C2 (centres undefined) | -2.27
Cc1ccc(S(=O)(=O)NCCCN2CCC(O)CC2)c(F)c1 | 41.4
CS(=O)(=O)N1CCC(NC(=O)COc2ccccc2Cl)CC1 | -19.9
Cc1ccc(Oc2ncccc2C(=O)N(C)CC2OCCO2)c(C)c1 | -17.2
O=C(c1ccncc1)N1CCc2ncnc(C3CCOC3)c2CC1 (centres undefined) | 49.7
CC(C)Oc1ccc(CNC(=O)CCN2C(=O)CCC2=O)cc1F | -38.75
O=C(c1cncs1)N1CCc2[nH]nc(Nc3ccccc3)c2C1 | 20.49
CC(c1ccc(F)c(F)c1)N(C)CCS(=O)(=O)CCC(N)=O (centres undefined) | 41.5
Cn1cc2ncn([C@H]3CCN(Cc4ccccc4)C3)c(=O)c2n1 | -25.1
Cc1nn(C)c(C)c1C1COCCN1C(=O)c1cc(F)ccc1F (centres undefined) | -2.19
Cn1nc(Cn2ccnc2)c2c1CN(C(=O)c1ccoc1)C2 | 47.4

SMILES | INHIBITION [%]
Cc1nc(C2CN(Cc3scnc3C)CCO2)cc(N(C)C)n1 (centres undefined) | 68.9
COc1ccc([C@@H]2CN(Cc3ccncc3)C[C@H]2c2cc[nH]n2)cc1 | 39.3
Cc1ccc(-c2nc(CN3CCn4c(nnc4C4CC4)C3)co2)c(C)c1 | 54.4
CN(C)C(C)(C)CNCc1cn(C)nc1-c1cccnc1 | 23.7
CCc1nnc(NC(=O)NCCN(C)C(=O)OC(C)(C)C)s1 | 1.98
CNC(=O)CNC(=O)NCc1cc2c(s1)CCC(C)(C)C2 | 26.1
CCOc1cccc(CNC(C)c2ccc(-n3ccnc3)cc2)c1O (centres undefined) | 47.1
O=C(O)Cn1ccc(=O)c2cc(F)ccc21 | 25.3
Cc1ccc(CN2CCOC3(COCCN(S(C)(=O)=O)C3)C2)o1 (centres undefined) | 15.4
COc1cc(-c2cccc3c2OC(CN)C3)ccc1O (centres undefined) | 50.8
COCCc1nc(-c2cnn3c(C)cc(C)nc23)no1 | 34.6
COC(=O)c1ccoc1COC(=O)CCc1ccc(OC)c(OC)c1 | -1.58
CSCc1noc(CNC(=O)C2CCN(C(C)C)CC2)n1 | 8.51
CNS(=O)(=O)c1c(C)sc2ccccc12 | -77.9
Cc1nc(CN2CCN(c3cncc(Cl)n3)CC2)no1 | 14.6
CCc1cc(C(=O)N2CC[C@@H](c3ccc4c(c3)OCO4)[C@H](O)C2)ccn1 | 26.5
Cc1ccc(-c2noc(Cn3nc(C(N)=O)ccc3=O)n2)cc1 | 28.2
Nc1ccnc(N2C[C@H]3CC[C@@H](C2)N(CC2CCC2)C3=O)n1 | -32.4
CCN(C)c1ncc2c(c1C(=O)O)CCN(C1CCOC1)C2 (centres undefined) | 33.4
COc1cc(N(C)CCCn2nc(C)cc2C)ncn1 | 14.3
Cn1cnnc1C1CCN(C(=O)c2cc3c(s2)CCC3)CC1 | 9.14
Fc1ccc(CCC2CCCN(Cc3c[nH]cn3)C2)c(F)c1 (centres undefined) | 71.2
O=C1CCC(c2nc(C3CCNCC3)no2)N1 (centres undefined) | 55.8
COCCN1CCC2(CCCN(Cc3ccoc3)C2)C1=O (centres undefined) | 8.74
Cc1cc(C)n(CC(=O)N2CCCC(c3cc4cccnc4[nH]3)C2)n1 (centres undefined) | 30.4
CC(=O)NCc1ccc(C(=O)Nc2ccc3c(c2)C(=O)NC3)cc1 | -20
NCc1ccnc(Oc2ccc(F)cc2)c1 | 82.9
